# Tests used:
# Test in all cases: thermal shift delta Tm vs DMSO control; higher = stronger stabilization (binding)
# Settings in all cases: 12.5 µM; protein concentration 2 µM
# LOC_OS02G45750-cb003 = test system: LOC_OS02G45750-cb003
# In short: (§1)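 Thermal shift values come from differential scanning fluorimetry on purified rice kinase domains made in E. coli, with melting temperatures obtained from Boltzmann fits. Samples of 19.5 μl held 2 μM kinase, 100 mM potassium phosphate pH 7.5, 150 mM NaCl, 10% glycerol, 5 × SYPRO Orange and compound in DMSO, and were heated from 25°C to 95°C at 0.05°C/s. Each shift is a triplicate mean relative to the DMSO-only protein sample.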
# LOC_OS02G54510-cb004 = test system: LOC_OS02G54510-cb004
# In short: as §1
# LOC_OS03G04050-cb001 = test system: LOC_OS03G04050-cb001
# In short: as §1
# LOC_OS03G12390-cb001 = test system: LOC_OS03G12390-cb001
# In short: as §1
# LOC_OS03G27990-cb004 = test system: LOC_OS03G27990-cb004
# In short: as §1
# LOC_OS03G50450-cb001 = test system: LOC_OS03G50450-cb001
# In short: as §1
# LOC_OS03G50810-cb003 = test system: LOC_OS03G50810-cb003
# In short: as §1
# LOC_OS04G35114-cb001 = test system: LOC_OS04G35114-cb001
# In short: as §1
# LOC_OS04G38480-cb003 = test system: T1, LOC_OS04G38480-cb003
# T1 sequence (whole entry): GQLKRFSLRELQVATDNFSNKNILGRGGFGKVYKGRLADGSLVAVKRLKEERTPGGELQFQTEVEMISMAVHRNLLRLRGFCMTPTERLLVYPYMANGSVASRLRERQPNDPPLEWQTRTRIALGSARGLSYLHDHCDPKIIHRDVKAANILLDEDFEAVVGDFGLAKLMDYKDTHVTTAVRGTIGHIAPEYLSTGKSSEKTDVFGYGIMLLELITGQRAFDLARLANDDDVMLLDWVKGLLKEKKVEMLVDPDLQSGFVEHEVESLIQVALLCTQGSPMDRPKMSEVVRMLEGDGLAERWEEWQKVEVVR
# In short: as §1
# LOC_OS04G41100-cb001 = test system: T2, LOC_OS04G41100-cb001
# T2 sequence (whole entry): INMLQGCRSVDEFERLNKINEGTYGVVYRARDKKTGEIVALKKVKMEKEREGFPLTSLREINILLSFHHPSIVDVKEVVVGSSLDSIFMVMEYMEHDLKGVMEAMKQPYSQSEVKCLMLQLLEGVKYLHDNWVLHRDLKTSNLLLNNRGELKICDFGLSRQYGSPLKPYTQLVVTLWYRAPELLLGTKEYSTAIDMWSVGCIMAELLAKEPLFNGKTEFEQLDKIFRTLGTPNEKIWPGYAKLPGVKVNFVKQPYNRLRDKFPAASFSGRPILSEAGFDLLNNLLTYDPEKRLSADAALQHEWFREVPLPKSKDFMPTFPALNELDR
# In short: as §1
# LOC_OS04G57630-cb004 = test system: LOC_OS04G57630-cb004
# In short: as §1
# LOC_OS05G07850-cb002 = test system: LOC_OS05G07850-cb002
# In short: as §1
# LOC_OS05G16824-cb004 = test system: LOC_OS05G16824-cb004
# In short: as §1
# LOC_OS05G28520-cb001 = test system: LOC_OS05G28520-cb001
# In short: as §1
# LOC_OS05G30820-cb001 = test system: LOC_OS05G30820-cb001
# In short: as §1
# LOC_OS05G43570-cb004 = test system: LOC_OS05G43570-cb004
# In short: as §1
# LOC_OS06G16330-cb003 = test system: LOC_OS06G16330-cb003
# In short: as §1
# LOC_OS06G22820-cb001 = test system: T3, LOC_OS06G22820-cb001
# T3 sequence (whole entry): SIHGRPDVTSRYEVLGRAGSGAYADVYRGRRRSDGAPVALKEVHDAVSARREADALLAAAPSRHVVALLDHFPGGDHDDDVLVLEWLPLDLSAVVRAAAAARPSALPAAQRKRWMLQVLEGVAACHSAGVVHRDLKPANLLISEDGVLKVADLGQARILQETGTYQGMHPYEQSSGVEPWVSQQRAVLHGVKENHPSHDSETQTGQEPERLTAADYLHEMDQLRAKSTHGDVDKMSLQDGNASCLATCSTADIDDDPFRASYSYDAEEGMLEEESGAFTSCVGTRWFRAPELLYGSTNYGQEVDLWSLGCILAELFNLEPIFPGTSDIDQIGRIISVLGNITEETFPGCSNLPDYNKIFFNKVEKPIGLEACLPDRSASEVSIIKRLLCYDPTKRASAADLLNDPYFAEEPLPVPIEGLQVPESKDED
# In short: as §1
# LOC_OS07G06570-cb004 = test system: LOC_OS07G06570-cb004
# In short: as §1
# LOC_OS07G07230-cb001 = test system: LOC_OS07G07230-cb001
# In short: as §1
# 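Further: purified Escherichia coli-expressed rice kinase domain construct.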
# LOC_OS06G16330-cb003, sequence (as listed by the source): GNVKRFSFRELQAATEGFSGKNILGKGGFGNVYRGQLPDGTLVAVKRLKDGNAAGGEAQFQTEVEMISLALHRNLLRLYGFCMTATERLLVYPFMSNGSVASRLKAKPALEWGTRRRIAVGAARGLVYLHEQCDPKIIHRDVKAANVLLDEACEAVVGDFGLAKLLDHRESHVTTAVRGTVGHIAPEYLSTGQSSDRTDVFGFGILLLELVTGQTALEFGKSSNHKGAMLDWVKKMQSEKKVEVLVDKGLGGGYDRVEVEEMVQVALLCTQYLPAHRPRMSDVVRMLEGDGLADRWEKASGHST
SMILES,thermal shift delta Tm (LOC_OS02G45750-cb003),thermal shift delta Tm (LOC_OS02G54510-cb004),thermal shift delta Tm (LOC_OS03G04050-cb001),thermal shift delta Tm (LOC_OS03G12390-cb001),thermal shift delta Tm (LOC_OS03G27990-cb004),thermal shift delta Tm (LOC_OS03G50450-cb001),thermal shift delta Tm (LOC_OS03G50810-cb003),thermal shift delta Tm (LOC_OS04G35114-cb001),thermal shift delta Tm (LOC_OS04G38480-cb003),thermal shift delta Tm (LOC_OS04G41100-cb001),thermal shift delta Tm (LOC_OS04G57630-cb004),thermal shift delta Tm (LOC_OS05G07850-cb002),thermal shift delta Tm (LOC_OS05G16824-cb004),thermal shift delta Tm (LOC_OS05G28520-cb001),thermal shift delta Tm (LOC_OS05G30820-cb001),thermal shift delta Tm (LOC_OS05G43570-cb004),thermal shift delta Tm (LOC_OS06G16330-cb003),thermal shift delta Tm (LOC_OS06G22820-cb001),thermal shift delta Tm (LOC_OS07G06570-cb004),thermal shift delta Tm (LOC_OS07G07230-cb001)
NC[C@@](O)(c1ccc(Cl)cc1)c1ccc(-c2cn[nH]c2)cc1,1.24 °C,0.3 °C,0.31 °C,0.49 °C,0.56 °C,0.8 °C,0.36 °C,1.05 °C,1.51 °C,0.81 °C,0.11 °C,1.75 °C,0.67 °C,0.5 °C,0.47 °C,2.11 °C,0.77 °C,0.65 °C,0.91 °C,0.04 °C
Cn1cc(-c2cnn3c(N)c(Br)c([C@@H]4CCCNC4)nc23)cn1,2.88 °C,0.55 °C,0.3 °C,0.78 °C,0.85 °C,0.38 °C,1.12 °C,1.17 °C,2.62 °C,0.97 °C,0.1 °C,6.22 °C,4.78 °C,0.02 °C,0.27 °C,0.29 °C,7.12 °C,0.34 °C,0.75 °C,0.55 °C
CN1CCN(c2ccc3nc(-c4c(N)c5c(F)cccc5[nH]c4=O)[nH]c3c2)CC1 [Dovitinib (TKI-258) Dilactic Acid],16.3 °C,1.95 °C,0.96 °C,4.57 °C,8.19 °C,5.49 °C,1.54 °C,9.41 °C,1.48 °C,0.82 °C,3.62 °C,8.93 °C,15.7 °C,1.54 °C,1.04 °C,1.01 °C,6.51 °C,0.63 °C,1.1 °C,0.06 °C
NC(=O)Nc1cc(-c2cccc(F)c2)sc1C(=O)N[C@H]1CCCNC1,1.81 °C,1.91 °C,0.72 °C,2.87 °C,3.23 °C,3.98 °C,4.12 °C,2.52 °C,2.65 °C,0.96 °C,3.39 °C,11.9 °C,10.8 °C,0.35 °C,1.33 °C,1.05 °C,9.93 °C,0.87 °C,1.07 °C,-0.31 °C
Nc1nc(N)c2nc(-c3cccc(O)c3)c(-c3cccc(O)c3)nc2n1,0.83 °C,0.31 °C,0.2 °C,0.79 °C,1.44 °C,0.33 °C,0.34 °C,0.99 °C,1.12 °C,0.63 °C,0.04 °C,5.27 °C,-5.41 °C,0.94 °C,0.79 °C,0.92 °C,0.76 °C,0.53 °C,1.54 °C,0.2 °C
COc1cc2ncnc(Nc3cccc(Cl)c3F)c2cc1OC(=O)N1CCN(C)C[C@H]1C,1.31 °C,0.53 °C,0.43 °C,0.01 °C,0.33 °C,0.9 °C,0.48 °C,3.07 °C,1.2 °C,0.24 °C,0.65 °C,9.1 °C,-0.19 °C,0.6 °C,0.5 °C,0.72 °C,2.26 °C,0.6 °C,1.12 °C,0.94 °C
COC(=O)c1ccc2c(c1)NC(=O)/C2=C(\Nc1ccc(N(C)C(=O)CN2CCN(C)CC2)cc1)c1ccccc1 [Nintedanib (BIBF 1120)],2.59 °C,0.74 °C,0.2 °C,2.83 °C,1.25 °C,0.03 °C,2.2 °C,6.69 °C,0.23 °C,0.7 °C,1.08 °C,1.57 °C,9.2 °C,0.54 °C,0.35 °C,0.43 °C,0.71 °C,0.4 °C,0.96 °C,0.42 °C
CS(=O)(=O)c1ccc(-c2cnc(N)c(C(=O)Nc3ccccc3)n2)cc1,4.49 °C,0.26 °C,0.2 °C,0.62 °C,0.7 °C,0.18 °C,0.94 °C,3.32 °C,1.11 °C,0.38 °C,0.45 °C,8.7 °C,-1.5 °C,0.25 °C,0.57 °C,0.1 °C,2.51 °C,0.37 °C,0.82 °C,0.7 °C
Cc1c(NC(=O)c2ccc(C(C)(C)C)cc2)cccc1-c1cn(C)c(=O)c(Nc2ccc(C(=O)N3CCOCC3)cc2)n1,1.07 °C,0.28 °C,0.82 °C,1.85 °C,0.51 °C,0.69 °C,0.7 °C,0.72 °C,0.87 °C,0.43 °C,0.37 °C,0.29 °C,0.48 °C,0.5 °C,0.18 °C,0.64 °C,0.07 °C,0.84 °C,1.05 °C,-0.21 °C
Cc1cc(Nc2ncc(Cl)c(Nc3ccccc3S(=O)(=O)C(C)C)n2)c(OC(C)C)cc1C1CCNCC1 [Ceritinib (LDK378)],0.68 °C,0.09 °C,0.7 °C,2.72 °C,0.52 °C,0.56 °C,0.58 °C,0.66 °C,1 °C,0.26 °C,0.2 °C,3.05 °C,-1.5 °C,0.31 °C,0.63 °C,0.27 °C,4.76 °C,0.68 °C,1.5 °C,0.14 °C

# From the supplement of paper PMC9694430
